Measured values from the supplement of paper PMC13380429.
A number with no mark means an inactive call.

System: Vero E6 infected with SARS-CoV-2
Experiment: inhibition of SARS-CoV-2 cytopathic effect; higher = more antiviral protection, active = above 15
Details: 48 h

Structure (SMILES) | inhibition of SARS-CoV-2 cytopathic effect (1 nM) | inhibition of SARS-CoV-2 cytopathic effect (8.33 nM) | inhibition of SARS-CoV-2 cytopathic effect (100 nM) | inhibition of SARS-CoV-2 cytopathic effect (833.33 nM) | inhibition of SARS-CoV-2 cytopathic effect (10000 nM)
O=[N+]([O-])c1ccc(O)c([N+](=O)[O-])c1 [2,4-dinitrophenol] | 2.74% | 2.11% | 5.04% | 2.61% | 2.69%
COc1ccc(Nc2ccn(-c3ccccc3)n2)cc1 | 2.12% | 1.12% | 3.85% | 3.51% | 4.1%
Nc1cc(N2CCCCC2)nc(N)[n+]1[O-] [minoxidil] | 0.37% | 0.28% | -0.2% | 1.1% | -0.33%
C[C@@]12CC[C@@H]3[C@@](CC[C@H]4[C@@]3(C)CCC[C@@]4(C)C(=O)O)(CC1=O)C2 [isosteviol] | -1.01% | 3.07% | -0.69% | 0.69% | 1.55%
Cc1ccc(/C(=C\CN2CCCC2)c2cccc(/C=C/C(=O)O)n2)cc1 [acrivastine] | 0.5% | -0.13% | 0.75% | 6.14% | 1.35%
Oc1cccc(Nc2ncc(F)c(Nc3cccc(O)c3)n2)c1 | 2.79% | 0.2% | 0.24% | -2.05% | -5.48%
CC1CNc2c(cccc2S(=O)(=O)N[C@@H](CCCNC(=N)N)C(=O)N2CC[C@@H](C)C[C@@H]2C(=O)O)C1 (mixture of isomers) [argatroban] | -2.89% | 2.45% | 0.37% | 0.05% | -0.11%
CC[N+]1(C)CCCC(OC(=O)C(O)(c2ccccc2)c2ccccc2)C1 (stereo not given) [pipenzolate] | -0.09% | -0.02% | -2.48% | -0.83% | -1.6%
C=CCn1c(=O)c2cnc(Nc3ccc(N4CCN(C)CC4)cc3)nc2n1-c1cccc(C(C)(C)O)n1 | -1.29% | 2.7% | 0.63% | -3.99% | -6.53%
Cc1sc(C)c2c1CCC=C2c1c[nH]cn1 | -1.05% | -1.35% | -1.5% | -2.81% | -2.28%
O=C1C=Cc2cc(Br)ccc2C1=O [bonaphthone] | -0.83% | 0.78% | -2.18% | -1.56% | -2.53%
CN1C(=O)CC(c2ccccc2)C1=O (stereo not given) [phensuximide] | 2.58% | 3.13% | 2.74% | 2.55% | -1.46%
COCCOC(=O)C1=C(C)NC(C)=C(C(=O)OC(C)C)C1c1cccc([N+](=O)[O-])c1 (stereo not given) [nimodipine] | -2.49% | -0.07% | -1% | 1.52% | 1.16%
OCCCNc1ccccc1 [3-anilinopropan-1-ol] | -0.17% | 2.09% | -0.59% | -0.07% | 1.39%
Cc1cc(-c2ccc(CC(=O)Nc3ccc(-c4cccnc4)cc3)cc2)ccn1 | -2.73% | -2.58% | -2.93% | 4.57% | 7.2%
COCc1nnc(N2CC(Oc3ccc(F)cc3Cl)C2)n1-c1ccc(OC)nc1 | -1.23% | -3.96% | -0.12% | -1.42% | -1.43%
CC(C)Cc1ccc(C(C)C(=O)O)cc1 (stereo not given) [ibuprofen] | 1.03% | -0.113% | -0.0767% | 1.1% | -0.35%
CC(C)[C@H](CO)Nc1nc(Nc2cc(N)cc(Cl)c2)c2ncn(C(C)C)c2n1 [aminopurvalanol-a] | 4.14% | 0.51% | -1.34% | -0.35% | -6.98%
CC(C)(C)C#Cc1cc(N(C(=O)[C@H]2CC[C@H](C)CC2)[C@H]2CC[C@@H](O)CC2)c(C(=O)O)s1 | 1.62% | 2.19% | -0.17% | 1.33% | 1.51%
Cc1ccc(C(=O)c2cc(O)c(O)c([N+](=O)[O-])c2)cc1 [tolcapone] | -5.06% | -3.82% | -4.1% | 0.66% | 1.15%

Structure (SMILES) | inhibition of SARS-CoV-2 cytopathic effect (1 nM) | inhibition of SARS-CoV-2 cytopathic effect (8.33 nM) | inhibition of SARS-CoV-2 cytopathic effect (100 nM) | inhibition of SARS-CoV-2 cytopathic effect (833.33 nM) | inhibition of SARS-CoV-2 cytopathic effect (10000 nM)
CCCCCCCCN=c1ccn(CCCCCCCCCCn2ccc(=NCCCCCCCC)cc2)cc1 [octenidine] | 0.26% | 2.35% | 0% | -7.17% | -19.8%
CC1(C)CCC(C)(C)c2cc(Cn3cccn3)c(/C=C/c3ccc(C(=O)O)cc3)cc21 [palovarotene] | 3.77% | 1.22% | 1.2% | 0.58% | 2.48%
O=C(O)c1cc(-c2ccccc2)nc2ccccc12 [cinchophen] | -0.85% | -0.04% | -2.56% | 0.2% | 2.97%
CO/N=C(\C(=O)N[C@@H]1C(=O)N2C(C(=O)OCOC(=O)C(C)(C)C)=C(C)CS[C@H]12)c1csc(N)n1 [cefetamet-pivoxil] | -1.77% | -0.88% | -2.82% | -0.78% | -2.04%
COc1cc(N)cn[n+]1-c1ccccc1 [amezinium] | -1.03% | -0.58% | 0.21% | 0.15% | -1.56%
CN(C)CC/C=C1/c2ccccc2Sc2ccc(Cl)cc21 [chlorprothixene] | 5.54% | 3.98% | -4.95% | -3.59% | -1.82%
C[C@@H](CN(C)C)CN1c2ccccc2Sc2ccccc21 (racemic) [alimemazine] | -2.63% | -3.15% | -1.76% | -0.79% | -0.47%
Cc1ccc(C(=O)N(CCCN)[C@@H](c2nc3cc(Cl)ccc3c(=O)n2Cc2ccccc2)C(C)C)cc1 [ispinesib] | 0.51% | -1.24% | -2% | -2.99% | -4.72%
CCc1c2c(nc3ccc(OC(=O)N4CCC(N5CCCCC5)CC4)cc13)-c1cc3c(c(=O)n1C2)COC(=O)[C@]3(O)CC [irinotecan] | -2.2% | 1.89% | 1.85% | 1.56% | -0.23%
O=c1[nH]c2cc(C(F)(F)F)c(N3CCOCC3)cc2n(CP(=O)(O)O)c1=O | 0.45% | 0.83% | -1.59% | 1.35% | -2.92%
CCOCc1cc(OC)c(-c2ccc(C[C@H](NC(=O)c3c(F)cccc3F)C(=O)O)cc2)c(OC)c1 [firategrast] | 2.19% | -0.43% | 0.01% | -0.69% | -2.41%
Cc1ncc(C)n2nc([C@@H]3C[C@H]3c3nc4c5cccnc5ccn4c3C)nc12 | 0.4% | 0.57% | 0.67% | -1.22% | 4.45%
Cn1cc(C2=C(c3ccc(Cl)cc3Cl)C(=O)NC2=O)c2ccccc21 | 2.26% | 6.22% | 4.19% | 1.47% | 20.8% (active)
CCc1ccc(CCOc2ccc(CC3SC(=O)NC3=O)cc2)nc1 (stereo not given) [pioglitazone] | -1.62% | 1.34% | 1.49% | -8.11% | 1.27%
CC(C)[C@H]1CC[C@H](C(=O)N[C@H](Cc2ccccc2)C(=O)O)CC1 [nateglinide] | 0.56% | 2.28% | 0.38% | 1.09% | 1.33%
Cc1ccc(Cl)c(OC[C@H](O)CNC(C)C)c1 [1-(2-chloro-5-methylphenoxy)-3-(isopropylamino)-2-propanol] | 0.19% | -0.3% | -0.68% | 0.3% | -2.47%
Cc1cc(C2CCCCC2)n(O)c(=O)c1 [ciclopirox] | 0.88% | 1.21% | 0.99% | -0.09% | -2.68%
CC(CCc1ccc(O)cc1)NCCc1ccc(O)c(O)c1 (stereo not given) [dobutamine] | -0.38% | -2.55% | -1.12% | -2.15% | -0.94%
Cc1nnsc1C(=O)Nc1ccc(-n2nc(C(F)(F)F)cc2C(F)(F)F)cc1 | -4.22% | 2.91% | 0.56% | -0.23% | -10.5%
O=C1C(O)=C(O)C(=O)C(O)=C1O [tetroquinone] | -0.23% | 0.57% | 1.71% | -0.73% | -0.73%
